Calls of active or inactive are those of the source.
Experiments:
Albumin (Bos taurus) = Albumin (Bos taurus) (UniProt P02769); assay: compounds binding labelled BSA control protein – biochemical, small-molecule microarray, Alexa647 label, 635/667 nm fluorescence, artefact control for SMM control protein annotation, profiling panel (AID 1118); conditions: BSA-A647 binding, fluorescence 635 nm, higher = more signal;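 further: score merges 667 nm emission intensity and signal-to-noise per printed compound spot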
Chain of Albumin (Bos taurus) (P02769 whole entry, looked up): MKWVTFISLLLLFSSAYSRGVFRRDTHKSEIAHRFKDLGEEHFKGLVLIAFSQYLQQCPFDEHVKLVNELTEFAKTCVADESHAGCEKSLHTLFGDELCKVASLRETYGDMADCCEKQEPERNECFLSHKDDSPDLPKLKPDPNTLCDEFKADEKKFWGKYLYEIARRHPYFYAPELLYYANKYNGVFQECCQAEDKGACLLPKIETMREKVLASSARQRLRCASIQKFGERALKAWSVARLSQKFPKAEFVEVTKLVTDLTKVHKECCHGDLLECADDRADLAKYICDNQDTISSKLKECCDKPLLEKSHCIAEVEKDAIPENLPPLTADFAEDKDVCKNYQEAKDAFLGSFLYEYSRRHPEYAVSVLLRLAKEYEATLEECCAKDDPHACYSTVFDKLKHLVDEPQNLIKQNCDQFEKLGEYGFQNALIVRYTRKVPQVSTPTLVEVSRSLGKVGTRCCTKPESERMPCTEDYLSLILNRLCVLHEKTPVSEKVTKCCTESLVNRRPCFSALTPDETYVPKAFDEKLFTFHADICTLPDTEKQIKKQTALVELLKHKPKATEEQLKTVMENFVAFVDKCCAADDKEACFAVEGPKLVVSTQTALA

[1] = probe aXIP binding to arrayed compounds – biochemical, NeuroSMM set, 635/667 nm fluorescence, primary screen (AID 1119); conditions: small-molecule microarray, higher = more signal, called active from +8 up or from −8 down;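 further: probe is the protein aXip251-270 applied at 1 µg/mL to compound-printed slides; binding of probe to printed compounds measured as 667 nm fluorescence plus signal to noise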
[2] = probe aNOTCH3 binding on compound microarray – biochemical, small-molecule microarray, 635/667 nm fluorescence, primary screen (AID 1120); conditions: higher = more signal;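 further: probe is a biotin-tagged antibody raised against NOTCH3 rather than NOTCH3 protein; score merges spot fluorescence near 667 nm with spot signal to noise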
[3] = probe aNOTCH2 binding on compound microarray – biochemical, small-molecule microarray, 635/667 nm fluorescence, primary screen (AID 1121); conditions: higher = more signal;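 further: score merges feature fluorescence read at 667 nm with its signal to noise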
[4] = biological target: Carbonic anhydrase 2 (Homo sapiens) (UniProt P00918); assay: compounds binding carbonic anhydrase 2 – biochemical, small-molecule microarray, Alexa647-labelled CAII, profiling panel (AID 1122); conditions: CAII-A647 binding fluorescence, higher = more signal
[5] = COS7 lysate on small-molecule microarray, probe aHis, 635 nm (AID 1123); conditions: COS7 cell lysate, fluorescence, higher = more signal;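 further: z-score combines 667nm fluorescence intensity with signal-to-noise per printed compound spot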
[6] = probe aLAP1 signal on lysate-treated microarray – cell lysate, small-molecule microarray, COS7 lysate, primary screen (AID 1124); conditions: probe aLAP1, fluorescence, higher = more signal;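 further: lysate comes from COS7 cells expressing LAP1 and is applied at 0.3 µg/mL; score merges spot fluorescence near 667 nm with signal-to-noise over triplicate slides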
Sam68 (KHDRBS1) = assay: compounds binding KHDRBS1 protein – biochemical, small-molecule microarray, 635 nm fluorescence, primary screen (AID 1125); conditions: higher = more signal;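 further: score merges 667 nm channel intensity with signal to noise over triplicate slides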
[7] = tested on: Chordin-like protein 2 (CHRDL2); assay: compounds binding chordin-like 2 – biochemical, small-molecule microarray, 635 nm fluorescence, primary screen (AID 1126); conditions: fluorescence 635 nm, higher = more signal;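 further: printed compound slides probed with Chrdl2 protein at 4 µg/mL for 1 h at 4 C; score merges 667 nm emission intensity with signal to noise over three replicate slides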
[8] = biological target: Concanavalin-A (Canavalia ensiformis) (UniProt P02866); assay: compounds binding concanavalin A lectin – biochemical, small-molecule microarray, Alexa647 label, 635 nm, artefact control for SMM control protein annotation, primary screen (AID 1127); conditions: ConA-A647 binding fluorescence, higher = more signal;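 further: z combines 667 nm emission intensity with signal-to-noise across three replicate slides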
Chain of Concanavalin-A (Canavalia ensiformis) (P02866 whole entry, looked up): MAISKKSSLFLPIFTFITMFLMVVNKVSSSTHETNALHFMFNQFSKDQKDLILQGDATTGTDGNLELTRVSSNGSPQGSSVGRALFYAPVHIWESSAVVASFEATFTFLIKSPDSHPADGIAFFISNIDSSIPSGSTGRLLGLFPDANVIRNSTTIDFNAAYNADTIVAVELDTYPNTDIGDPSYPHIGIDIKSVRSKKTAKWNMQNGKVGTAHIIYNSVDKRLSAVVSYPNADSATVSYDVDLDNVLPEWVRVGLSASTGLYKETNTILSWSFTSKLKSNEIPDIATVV

SMILES | composite z-score (Albumin (Bos taurus)) | composite Z-score [1] | composite z-score [2] | composite z-score [3] | composite z-score [4] | composite z-score [5] | composite z-score [6] | composite z-score (Sam68 (KHDRBS1)) | composite z-score [7] | composite z-score [8]
CCCN1C(=O)[C@]2(Cc3ccccc3)N=C(c3ccc(OCCCO)cc3)O[C@@H]2c2ccccc21 | 0.727 | -0.659 (inactive) | -0.0345 | -0.142 | 0.537 | 1.86 | 0.335 | 1.28 | 0.777 | 1.14
COC(=O)[C@@]1(Cc2ccccc2)[C@H]2c3cc(C(=O)N4CCCC4)n(Cc4cc(F)cc5c4OCOC5)c3C[C@H]2CN1C(=O)c1ccccc1 | 1.11 | 0.143 (inactive) | 0.218 | 0.163 | 0.553 | 2.57 | 0.141 | 0.797 | -0.233 | 0.511
CC1CC/C=C\[C@H]2OC34C=CCN(c5ccc6ccccc6c5)C(=O)[C@H]3N(C(CO)C(C)C)C(=O)[C@@H]4C2C(=O)O1 (stereo not given in full) | 0.912 | 0.142 (inactive) | -0.125 | -0.125 | 0.786 | 1.07 | 0.407 | 0.0645 | -0.315 | 0.0601
C=CCN1C(=O)[C@@]2(O[C@@H](CCO)[C@H]([Si](C)(C)c3ccc(OC)cc3)[C@H]2C)c2cc(N3C(=O)c4ccccc4Oc4ccccc43)ccc21 | 0.593 | 0.0553 (inactive) | -0.145 | -0.133 | 0.307 | 1.15 | 0.478 | 0.522 | -0.0806 | 0.854
C=CCOC(=O)[C@@H]1[C@H]2C(=O)O[C@H](c3ccccc3)[C@H](c3ccccc3)N2[C@H](c2ccc(OCCOC(=O)[C@H]3C[C@H]4C(=O)N[C@@H](CCCC[N+](C)(C)C)C(=O)N4[C@H]3c3ccc(O)cc3)cc2)[C@@]12C(=O)Nc1ccc(I)cc12 | -0.914 | 4.1 (inactive) | 0.147 | -0.0843 | 0.534 | 2.74 | 0.577 | 1.3 | 1.16 | 1.19
COCCCNC(=O)[C@]1(CCC(=O)OC(C)(C)C)N=C(c2ccc(OCCCO)cc2)O[C@@H]1c1ccccc1 | 0.968 | 0.977 (inactive) | 0.246 | 0.221 | 0.871 | 3.17 | 0.62 | 0.881 | -0.0833 | -0.354
CC=CC(O)C1C=CC2C(=O)N(c3ccccc3)C(=O)C2N1Nc1ccc([N+](=O)[O-])cc1 (stereo not given) | 0.0015 | -0.127 (inactive) | -0.0044 | -0.123 | 0.661 | 0.657 | 0.865 | 0.729 | 0.414 | 0.217
NC(=O)N1C(=O)C2C(C1=O)C1C=C(c3ccc(CO)cc3)C2C(C2CC2)N1Cc1sc2ccccc2c1Cl (stereo not given) | 0.849 | 0.742 (inactive) | 0.0225 | -0.101 | 0.468 | 1.67 | 0.733 | 1.31 | 0.441 | 1.18
COCCOC(=O)N1C(=O)[C@@]2(c3cc(C#Cc4ccc(OC)cc4)ccc31)[C@H](C(=O)N1CCCCCCC1)[C@H]1C(=O)O[C@H](c3ccccc3)[C@H](c3ccccc3)N1[C@@H]2c1ccc(O)cc1 | -0.617 | 0.527 (inactive) | 0.807 | 0.0137 | 0.168 | 0.234 | 0.421 | 1.15 | 0.643 | 0.692
CC(C)N1CC=CC23O[C@@H]4C=CCCOC(=O)C4[C@H]2C(=O)N(CCO)[C@@H]3C1=O (stereo not given in full) | 0.0894 | -0.455 (inactive) | -0.305 | -0.125 | 0.763 | -0.548 | 0.199 | -0.354 | -0.414 | 0.172
COc1ccc([Si](C)(C)[C@H]2[C@H](CCn3cc([C@H](O)c4ccccc4)nn3)O[C@@]3(C(=O)N(Cc4cccc(N5C(=O)c6cccc7cccc5c67)c4)c4ccccc43)[C@@H]2C)cc1 | 0.145 | 0.674 (inactive) | -0.185 | -0.159 | 0.339 | 0.501 | -0.0631 | 0.258 | -1.54 | -0.24
